Hits are enriched below; roughly 1.4% of the tested compounds scored in any of these assays.
MEX-5 binding – C. elegans MEX-5 TCR-2 RNA binding activity; Q9XUB2; 300,000 compounds, 0.38% hits; MEX-5/FITC-TCR2 RNA binding, fluorescence polarization; hits give low values; activity score (negative = inhibition of binding), % at 10 µM;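 active means inhibition past about -25% in most replicates, and total fluorescence under double the plate's negative control median, limit read from the data; inconclusive means replicates evenly split on the limit, or fluorescence at least double controls; inactive means too little inhibition in most replicates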;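 further: 0% = DMSO and -100% = 5 µM competing unlabeled TCR2 RNA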
MCL1 BIM primary – disrupts human MCL1 binding to BIM-BH3 peptide; Q07820; GST-MCL1 / FITC-Bim-BH3 fluorescence polarization; inhibition, % at 10.9 µM; 320,000 compounds, 0.68% hits; AID 2057;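 active means inhibition above the mean inhibition of all tested compounds plus 3 SD, set per campaign, cut at about 40% in these data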;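 further: 0% = DMSO wells and 100% = unlabeled Bim-BH3 peptide control; higher means more loss of mP so more displacement of Bim peptide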
BCLXL inh – Bcl-xL (human) inhibition; Q07817; GST-Bcl-xL / FITC-Bim BH3 peptide fluorescence polarization; inhibition, % at 10.9 µM; 320,000 compounds, 0.7% hits; AID 2129;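 active means inhibition above the mean of all tested compounds plus 3 SD, cutoff set per campaign, cut at about 30% in these data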;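 further: 0% = DMSO wells and 100% = unlabeled Bim-BH3 peptide competitor; inhibitors lower millipolarization by displacing the labeled peptide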
Target sequence (Q07817 whole entry, looked up): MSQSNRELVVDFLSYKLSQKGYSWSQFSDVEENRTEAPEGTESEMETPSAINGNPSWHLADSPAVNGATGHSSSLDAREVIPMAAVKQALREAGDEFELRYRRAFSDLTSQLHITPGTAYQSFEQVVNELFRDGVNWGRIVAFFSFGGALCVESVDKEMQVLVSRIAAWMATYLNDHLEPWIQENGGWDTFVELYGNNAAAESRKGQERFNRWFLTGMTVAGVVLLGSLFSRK
GLD-1 RNA inh – GLD-1-TGE RNA interaction inhibition (C. elegans); purified GLD-1 + fluorescein TGE RNA, fluorescence polarization; Q17339; AID 2280; 320,000 compounds, 0.44% hits; inhibition, % at 5.96 µM;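 active means percent inhibition above a per-plate cutoff, the plate mean of test compounds plus 3 SD, cut at about 30% in these data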;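 further: 0% = DMSO wells with GLD-1 and probe and 100% = wells lacking GLD-1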
E coli Lon inh – E. coli protease La inhibition; inhibition, % at 7.94 µM; purified E. coli Lon protease, fluorescence polarization; AID 602123; 360,000 compounds, 0.42% hits; P0A9M0; in the data active means inhibition above about 13%, passing the limit was not always enough;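 further: 0% = enzyme with probe and DMSO and 100% = no enzyme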
Bcl-xL conf – Bcl-xL (human) inhibition, MCL1 counter-screen confirmation | shares compounds with MCL1 BIM primary | GST-Bcl-xL / FITC-Bim BH3 peptide FP binding | inhibition, % at 10.9 µM | 1,700 compounds, 54% hits;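 active means inhibition above a cutoff equal to the mean inhibition of all tested compounds plus 3 SD, cut at about 30% in these data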;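 further: 0% = DMSO wells and 100% = unlabeled Bim BH3 control peptide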
MCL1 inh confirm – confirmation of human MCL1 and BIM-BH3 interaction inhibitors; GST-MCL1 / FITC-Bim-BH3 fluorescence polarization; 1,700 compounds, 61% hits; AID 2168; inhibition, % at 10.9 µM; shares compounds with MCL1 BIM primary;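 active means inhibition above the average of all tested compounds plus 3 SD, cut at about 40% in these data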;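 further: 0% = DMSO wells and 100% = unlabeled Bim-BH3 control peptide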
An asterisk follows results filed as active; ? = inconclusive; nt = no result given; + = active, no number.

SMILES	MEX-5 binding	MCL1 BIM primary	BCLXL inh	GLD-1 RNA inh	E coli Lon inh	Bcl-xL conf	MCL1 inh confirm
O=C1c2cccc3c(N4CCCCC4)ccc(c23)C(=O)N1c1ccccn1	-69*	172*	122*	161*	10	154*	179*
COc1ccc(S(=O)(=O)c2c(N)n(Cc3ccco3)c3nc4ccccc4nc23)cc1	-2	105*	101*	117*	-31	22	31
CC1(C)Cc2cccc(OCC(=O)NCCc3ccc(S(N)(=O)=O)cc3)c2O1	nt	195*	35*	21	-20	-3	-6
COc1ccc(-c2ccc3c(c2)C2CC3CCN2C(=O)C2CCCCC2)cc1 (configuration not stated)	nt	nt	nt	nt	-8	nt	nt
COc1ccccc1C(=O)N/C(=C\c1ccccc1)C(=O)NCc1ccco1	-3	1	2	10	-3	nt	nt
O=C1OCCC1Sc1nc2ccccc2c(=O)n1-c1ccc(F)cc1 (configuration not stated)	-1	-5	1	-2	0	nt	nt
COC(=O)Oc1ccc(/C=C/C(=O)OC(C)C)cc1OC(=O)OC	1	12	6	3	7	nt	nt
CCC1=NNc2cccc3c(OC)ccc1c23	-1	126*	116*	11	nt	45*	38
Cc1oc(C(N)=O)nc1-c1ccccc1	1	48*	9	2	9	6	11
O=C(c1ccco1)N(CC1CCCO1)c1nc(-c2ccccc2)cs1 (configuration not stated)	0	2	6	9	0	nt	nt
Cc1cccc(-n2c(O)c(C=Nc3ccc4c(c3)OCO4)c3ccccc3c2=O)n1	-36*	40*	26	-62	-1	0	-16
CC(C)(C)NC(=O)NC(=O)CN1CCN(S(=O)(=O)/C=C/c2ccccc2)CC1	0	0	4	-2	-5	nt	nt
O=[N+]([O-])c1cccc(OCCN2CCC(Cc3ccccc3)CC2)c1	-2	nt	nt	nt	-2	nt	nt
Cc1cc(C)c2nc(-c3ccccn3)cc(C(=O)Nc3ccc(S(=O)(=O)Nc4onc(C)c4C)cc3)c2c1	-2	41*	17	6	-2	30*	79*
COCCCNC(=O)c1cc2cc3cc(OC)ccc3nc2o1	-3	3	4	1	-2	nt	nt
COc1ccccc1CNC(=O)/C=C/c1ccc(Br)o1	2	42*	2	2	6	1	15
COc1cc(C)ccc1OCc1cc(C(=O)N2CCCCCC2)no1	0	nt	nt	nt	-11	nt	nt
Cc1ccc(-c2csc(-c3c[nH]c4ccccc34)n2)c(C)c1	1	89*	4	8	4	1	-1
CCc1cc[n+](-c2nc3ccccc3nc2[N-]S(=O)(=O)c2ccc(Br)s2)cc1	?	94*	83*	25	12	71*	87*
C[C@H](CO)N1C[C@H](C)[C@@H](CN(C)C)Oc2c(NS(=O)(=O)c3ccc(F)cc3)cccc2C1=O	nt	nt	nt	6	-6	nt	nt
C=CCSc1nnc(NC(=O)CCN2C(=O)C3CC=CCC3C2=O)s1 (configuration not stated)	nt	+	85*	77*	-8	3	-5
C[C@@H]1O[C@@H](O[C@H]2[C@H](O)[C@@H](O)[C@H](Oc3c(-c4ccc(O)cc4)oc4cc(O)cc(O)c4c3=O)O[C@@H]2CO)[C@H](O)[C@H](O)[C@H]1O	nt	nt	nt	2	-1	nt	nt
Cc1ccccc1OCC(=O)OCC(=O)Nc1ncc(Cl)c(C)c1Cl	nt	41*	23	7	11	26	47*
CCCCN1Cc2c(nc3cc(-c4ccco4)[nH]n3c2=O)C1=O	-4	66*	29	-11	-5	37*	51*
CN(C)CCNC(=O)/C(=C/c1ccc(-c2cccc([N+](=O)[O-])c2)o1)NC(=O)c1ccccc1	1	7	0	2	-1	nt	nt
O=C(c1cccnc1Cl)N(Cc1ccccc1)Cc1ccccc1	0	-5	-6	-5	7	nt	nt
S=c1[nH]nc(COc2ccc(Cl)cc2)o1	1	-24	-31	-8	1	nt	nt
CC(C(=O)Nc1ccc(O)cc1C(=O)O)N1C(=O)/C(=C\c2cccs2)SC1=S (configuration not stated)	-9	58*	28	-6	0	27	39
CC(C)OCCCn1c(=NC(=O)c2cccs2)c(C#N)cc2c(=O)n3ccccc3nc21	?	114*	106*	58*	2	23	28
C=CCn1c(COc2ccc(OC)cc2)nnc1SC(C)C(=O)NC1CC1 (configuration not stated)	nt	-2	-3	5	-1	nt	nt

Bioassay records (PubChem)
